Screening data from PubChem BioAssay.
Only some compounds are listed: those with a hit (about 7.5% of all), similar ones and a draw of the others.
ELG1 genotoxic: qHTS screen for small molecules that induce genotoxicity in human embryonic kidney (HEK293T) cells expressing luciferase-tagged ELG1. Potency, µM (doses to about 46 µM), for the others: top-dose activity change, positive = activation, actives largely listed as activators. AID 504466, 2011. hit rate 1.3% among 330,000. HEK293T ELG1-luciferase reporter, luminescence, 16 h; also: % of control where 0% means no effect; nearly all actives have a fitted effect of over 60% in size
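After overnight (16 hr) compound treatment at 37 °C, ELG1-luciferase HEK293T cells were lysed with ONE-Glo; luminescence quantified 30 min later at room temperature.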
Rab9 promoter act: qHTS Assay for Rab9 Promoter Activators. hit rate 2.8% among 320,000. Potency, µM (series often up to 9.22 µM), inactives show at the highest dose activation, negative = inhibition, most hits filed as activators. Huh7 Rab9 promoter-luciferase reporter, luminescence, 24 h; also: % of control where 0% means no effect; nearly all actives have a fitted effect of over 60% in size
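Luminescence from Amplite-detected luciferase (10 minutes, ambient) reports Rab9 promoter activation. Before that, stable Rab9-luciferase Huh7 cells (1500/well, reduced-serum OP-MEM I plus 10% FBS) were exposed to compound for 24 hours at 37C.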
Luc counter: Counterscreen for Luciferase (Kinase-Glo TM) Inhibition; Kinase-Glo luciferase, ATP luminescence, 8 min; Potency, µM (top dose mostly 38.3 µM), for the others: at the top dose activity change, negative = inhibition, hits mostly inhibitors; hit rate 0.28% among 200,000; AID 1379, 2008; also: % is scaled to controls: 0 for no effect and ±100 for the full control effect; nearly all actives have a fitted effect of over 60% in size
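Luminescence was the read-out, taken after 8-minute incubation at ambient temperature. Luciferase turned over luciferin with 10 uM ATP in imidazole pH 7.2 buffer containing KCl, MgCl2, Tween 20 and BSA.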
SMN2 splice enh: qHTS Assay for Enhancers of SMN2 Splice Variant Expression; HEK293 SMN2-luciferase splicing reporter, luminescence, 30-36 h; Potency, µM (top dose mostly 46.1 µM), for inactives: at the highest dose activity change, positive = activation, most hits filed as activators; hit rate 2.8% among 210,000; also: % of control where 0% means no effect; nearly all actives have a fitted effect of over 55% in size
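HEK293 cells carry an SMN2 […]–luciferase reporter in which exon 7 inclusion puts luciferase in frame. Cells were plated 10-12 h before compound addition, then incubated 30-36 h at 37C. ONE-Glo luminescence was read; sodium butyrate at 4.5 mM final served as control.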
NPC1 promoter act: qHTS Assay for NPC1 Promoter Activators; Huh7 NPC1 promoter luciferase reporter, 24 h; Potency, µM (titrated, usually from 9.22 µM), for inactives: at the top dose activation, actives largely listed as activators; hit rate 2.4% among 320,000; AID 485313, 2010; also: % of control where 0% means no effect; nearly all actives have a fitted effect of over 60% in size
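Quantitative HTS used a cell-based reporter: Huh7 cells stably bearing the NPC1 promoter upstream of luciferase were treated with compounds for 24 h, and promoter activation was read as luminescence.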
FLuc modulator: qHTS profiling assay for firefly luciferase inhibitor/activator using purifed enzyme and Km concentrations of substrates (counterscreen for miR-21 project). purified FLuc, Km substrates, luminescence inhibition. Potency, µM (titrated, usually from 57.5 µM), for the others: top-dose activity change, negative = inhibition, actives largely listed as inhibitors. hit rate 6.9% among 360,000. AID 588342, 2011;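 also: plate controls were vehicle for no effect and reference inhibitor for full effect; nearly all actives have a fitted effect of over 55% in size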
Target sequence (P08659 whole entry, looked up): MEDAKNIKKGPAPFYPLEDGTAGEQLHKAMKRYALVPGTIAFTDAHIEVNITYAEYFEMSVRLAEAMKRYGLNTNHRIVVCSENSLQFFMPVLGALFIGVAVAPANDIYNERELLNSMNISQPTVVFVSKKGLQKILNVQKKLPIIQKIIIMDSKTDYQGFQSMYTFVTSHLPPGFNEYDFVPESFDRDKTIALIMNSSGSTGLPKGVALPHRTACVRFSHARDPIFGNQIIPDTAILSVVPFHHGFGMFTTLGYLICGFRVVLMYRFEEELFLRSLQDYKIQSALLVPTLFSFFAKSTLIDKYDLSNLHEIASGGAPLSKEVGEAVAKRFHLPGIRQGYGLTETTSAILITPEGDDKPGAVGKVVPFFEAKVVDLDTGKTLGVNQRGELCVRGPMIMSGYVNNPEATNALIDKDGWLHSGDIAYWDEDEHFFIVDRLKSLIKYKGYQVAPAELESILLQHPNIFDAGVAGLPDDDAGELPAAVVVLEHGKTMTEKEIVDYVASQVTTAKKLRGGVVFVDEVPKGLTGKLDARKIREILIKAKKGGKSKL
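Purified P. pyralis luciferase, 10 nM final, with Km-level 10 uM D-luciferin and 10 uM ATP in 50 mM Tris acetate pH 7.5, 10 mM Mg acetate, 0.01% Tween-20, 0.05% BSA; 6-point qHTS titration about 60 µM downward; luminescence read.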
* hit, by the source's call; [ ] = dose if it differs, or a comment. Calls follow the shape of the dose curve; as a rule, active = well fitted curve in the direction sought with a large enough effect; inconclusive = small, poorly fitted or top-dose-only effect, or another doubt; inactive = no such curve, though single readings can be large; an effect the other way counts as inactive or inconclusive. Potency is read from the fitted curve at half-maximal effect.

What do the screens show for `COc1ccc2oc(=N)c(C(=O)Nc3ccccc3)cc2c1`?
ELG1 genotoxic: inconclusive; Rab9 promoter act: 3.2µM*; Luc counter: -16%; SMN2 splice enh: 13µM*; NPC1 promoter act: inconclusive; FLuc modulator: 0.95µM*

How did C/C(CC(=O)Nc1ccccc1-c1ccccc1)=N\NC(=O)COc1ccc(C)cc1Br do in these assays?
ELG1 genotoxic: 23µM*; Rab9 promoter act: 22%; Luc counter: 3%; SMN2 splice enh: -11%; NPC1 promoter act: 15%; FLuc modulator: -11%

Results for COc1cccc(S(=O)(=O)N2CCN(Cc3ccc4c(c3)OCO4)CC2)c1 ?
ELG1 genotoxic: -7%; Rab9 promoter act: 0%; SMN2 splice enh: -13%; NPC1 promoter act: 1%; FLuc modulator: -1%

What do the screens show for `COc1ccc(S(=O)(=O)N2CCN(CC(=O)NCCc3cccs3)CC2)cc1`?
ELG1 genotoxic: 1%; Rab9 promoter act: 2%; NPC1 promoter act: 0%; FLuc modulator: -1%

What do the screens show for `COc1ccc(C(=O)/C=C/c2ccc(OC3CSC3)cc2)cc1OC`?
ELG1 genotoxic: 6%; Rab9 promoter act: -5%; Luc counter: -17%; SMN2 splice enh: -90%; NPC1 promoter act: -3%; FLuc modulator: inconclusive

Results for O=C(NCCc1cccs1)c1ccc(Cl)c(Cl)c1 ?
ELG1 genotoxic: inconclusive; Rab9 promoter act: 2.2µM*; Luc counter: -1%; NPC1 promoter act: 3.2µM*; FLuc modulator: 11µM*

Results for CCOc1ccc(NC(=O)c2ccc(-c3cccc(Cl)c3C)o2)cc1 ?
SMN2 splice enh: 8%; FLuc modulator: -17%

How did Cc1cccc(C(=O)Nc2cccc(C(=O)N/N=C/c3ccccn3)c2)c1 do in these assays?
ELG1 genotoxic: 0%; Rab9 promoter act: -5%; NPC1 promoter act: 0%; FLuc modulator: 19µM*

What do the screens show for `O=C(NC1=NCCS1)c1cc(-c2cccs2)nc2ccccc12`?
ELG1 genotoxic: -10%; Rab9 promoter act: 0%; NPC1 promoter act: 2%; FLuc modulator: 12µM*

Results for Cc1ccc(-c2nc3ccccc3n2C)o1 ?
ELG1 genotoxic: 2.9µM*; Rab9 promoter act: 1.1µM*; Luc counter: 7.9µM*; SMN2 splice enh: 11µM*; NPC1 promoter act: 1.6µM*; FLuc modulator: 5.4µM*

How did Cc1c(NC(=O)C(C)OC(=O)/C=C/c2ccccc2)c(=O)n(-c2ccccc2)n1C (stereo not drawn) do in these assays?
ELG1 genotoxic: -3%; Rab9 promoter act: 3%; Luc counter: 3%; SMN2 splice enh: -13%; NPC1 promoter act: -7%; FLuc modulator: 5%

How did CC(=O)N/C(=C\c1ccccc1)C(=O)OCC(=O)Nc1ccc(C)c(S(=O)(=O)N(C)C)c1 do in these assays?
ELG1 genotoxic: 6%

What do the screens show for `Cc1cc(C(=O)Nc2ccc(C(=O)O)cc2)c(C)o1`?
ELG1 genotoxic: 1%; Rab9 promoter act: 0%; NPC1 promoter act: 1%; FLuc modulator: inconclusive

Results for O=C(N/N=C/c1ccco1)c1cc(C2CC2)[nH]n1 ?
ELG1 genotoxic: inconclusive; Rab9 promoter act: inconclusive; NPC1 promoter act: inconclusive; FLuc modulator: 13µM*

What do the screens show for `CCn1c(=O)c2sccc2n(Cc2ccc(C)cc2)c1=O`?
ELG1 genotoxic: 6%; Rab9 promoter act: -2%; NPC1 promoter act: 0%; FLuc modulator: -1%

How did COc1ccccc1C(=O)COC(=O)c1ccc(N(C)C)cc1 do in these assays?
ELG1 genotoxic: inconclusive; Rab9 promoter act: 3.5µM*; Luc counter: -4%; SMN2 splice enh: 22µM*; NPC1 promoter act: 3.2µM*; FLuc modulator: 5.4µM*

What do the screens show for `COc1ccc(-c2nc(CC(=O)O)cs2)cc1OC`?
ELG1 genotoxic: 8%; Rab9 promoter act: -7%; Luc counter: -2%; SMN2 splice enh: 7%; NPC1 promoter act: 0%; FLuc modulator: 1%

Results for O=C1Nc2ccccc2S/C1=C\C(=O)N1CCCC1 ?
ELG1 genotoxic: -19%; Rab9 promoter act: 3.5µM*; Luc counter: inconclusive; SMN2 splice enh: 13µM*; NPC1 promoter act: 19%; FLuc modulator: 12µM*

What do the screens show for `COc1cc(SC)ccc1C(=O)NCCc1ccccc1`?
ELG1 genotoxic: inconclusive; Rab9 promoter act: 3.5µM*; Luc counter: -3%; SMN2 splice enh: 10µM*; NPC1 promoter act: 3.5µM*; FLuc modulator: 6µM*

Results for CC1=NOC(=O)/C1=C\c1ccc(-c2ccc(Cl)c(C(=O)O)c2)o1 ?
ELG1 genotoxic: -2%; Rab9 promoter act: 2%; Luc counter: -5%; SMN2 splice enh: -2%; NPC1 promoter act: 1%; FLuc modulator: 19µM*

What do the screens show for `COc1cccc(/C=N/NC(=O)CNC(=O)C(c2ccccc2)c2ccccc2)c1O`?
ELG1 genotoxic: inconclusive; Rab9 promoter act: -7%; NPC1 promoter act: -36%; FLuc modulator: 4.8µM*

Results for CC(C)[C@H]1COCCS(=O)(=O)N1Cc1cccc(Cl)c1 ?
ELG1 genotoxic: 1%; Rab9 promoter act: 2%; NPC1 promoter act: -2%; FLuc modulator: 3%

What do the screens show for `COCc1nc(-c2ccc(-c3ccc(OC)cc3)nc2OC)no1`?
ELG1 genotoxic: 12%; Rab9 promoter act: 24%; Luc counter: 2%; SMN2 splice enh: 19%; NPC1 promoter act: 13%; FLuc modulator: inconclusive

How did O=C(OCC(=O)c1ccccc1Cl)C1=NN(c2ccccc2)C(=O)CC1 do in these assays?
ELG1 genotoxic: 11%

How did CCc1nnc(NS(=O)(=O)c2ccc(NC(=O)/C=C/c3ccccc3Cl)cc2)s1 do in these assays?
ELG1 genotoxic: 0%; Rab9 promoter act: -15%; Luc counter: 3%; SMN2 splice enh: 9%; NPC1 promoter act: 0%; FLuc modulator: 19µM*

How did CCCCCCc1cc2cc(-c3cn4c(n3)sc3cc(OC)ccc34)c(=O)oc2cc1O do in these assays?
FLuc modulator: 0%

How did CC(C)(C)c1ccc(OCCN2CCCC2)cc1 do in these assays?
ELG1 genotoxic: -2%; Rab9 promoter act: 11%; Luc counter: -1%; SMN2 splice enh: 14%; NPC1 promoter act: -3%; FLuc modulator: 3%[2.3 µM]

What do the screens show for `Cc1ccc(-c2nn(-c3ccccc3)cc2C(=O)Nc2ccc(C(=O)O)cc2)cc1`?
ELG1 genotoxic: 13%; Rab9 promoter act: inconclusive; Luc counter: -4%; SMN2 splice enh: 18µM*; NPC1 promoter act: 27%; FLuc modulator: 1.1µM*

What do the screens show for `CCS(=O)(=O)c1cccc(C(=O)Nc2ccc(-c3nc4ccccc4s3)c(O)c2)c1`?
FLuc modulator: 5%
